Some test systems named below: K-562 leukemia; MALME-3M melanoma; MDA-MB-231 breast; RXF 393 renal; SF-268 CNS; SF-295 CNS; SF-539 CNS; UACC-257 melanoma; M14 melanoma; HCT-15 colon; HT29 colon; SNB-75 CNS; SNB-19 CNS; U251 CNS; PC-3 prostate; UACC-62 melanoma; LOX IMVI melanoma; SK-MEL-28 melanoma; SK-MEL-2 melanoma; SK-MEL-5 melanoma.
Common to all, as to experiment: NCI-60 one-dose screen, 48 h (100 = growth as untreated, 0 = no growth, -100 = all killed)
Details in all cases: 10 µM unless noted

The panel holds about 83,000 compounds, 20% with a hit somewhere; the sample as a whole holds those more often.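 Negative percent growth values reflect cell death: -40 means 40% of the cells present at the start died, and -100 means all died.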 Values without a mark were called inactive. Calls of active or inactive are those of the source. Rule for the calls: active = growth percent below 10; inactive = the rest.

The values that follow come from PubChem BioAssay (NCI).

For `N#Cc1c(-c2ccc(F)cc2)nc2c(C#N)c(Nc3ccccc3)nn2c1N`, the growth in the experiment with K-562 leukemia was 99.5%; with MALME-3M melanoma it was 113%; in the experiment on MDA-MB-231 breast it was 109%; in the experiment with RXF 393 renal, 110%; with SF-268 CNS, 95.3%; in the experiment with SF-295 CNS, 99.3%. In addition, the growth in the experiment with SF-539 CNS was 97.3%; in the experiment on UACC-257 melanoma it was 106%; in the experiment with M14 melanoma, 109%; in the experiment on HCT-15 colon it was 98.7%; in the experiment on HT29 colon, 102%; in the experiment with SNB-75 CNS, 101%. In addition, the growth in the experiment with SNB-19 CNS is 96.3%; in the experiment on U251 CNS, 104%; in the experiment with PC-3 prostate, 96.7%; with UACC-62 melanoma, 99.8%; in the experiment on LOX IMVI melanoma, 99.8%; with SK-MEL-28 melanoma, 102%. Further, the growth in the experiment with SK-MEL-2 melanoma is 105%.
On to `CCOc1ccc2nc(NC(=O)c3ccc(C(F)(F)F)cc3)sc2c1`, for which the growth in the experiment with K-562 leukemia was 108%; in the experiment on MALME-3M melanoma, 112%; with MDA-MB-231 breast it was 106%; in the experiment with RXF 393 renal it was 114%; in the experiment on SF-268 CNS, 106%; with SF-295 CNS, 111%. In addition, the growth in the experiment on SF-539 CNS is 105%; with UACC-257 melanoma, 107%; in the experiment on M14 melanoma it was 107%; in the experiment on HCT-15 colon it was 100%; with HT29 colon, 97.9%; in the experiment on SNB-75 CNS, 102%. For the same molecule, the growth was 101% in the experiment with SNB-19 CNS; 100% in the experiment on U251 CNS; 108% in the experiment on PC-3 prostate; 99.1% in the experiment on UACC-62 melanoma; 105% in the experiment with SK-MEL-28 melanoma; 103% with SK-MEL-2 melanoma.
For the molecule `O=C(NNc1nc2cc(F)ccc2n2c(CN3CC4(COC4)C3)ccc12)c1cnccn1`, the growth in the experiment with K-562 leukemia was 13.4%; with MALME-3M melanoma, 19.5%; in the experiment with MDA-MB-231 breast, 30.6%; in the experiment with RXF 393 renal it was 39.2%; in the experiment with SF-268 CNS it was 22.8%; in the experiment with SF-295 CNS, 14.3%. For the same molecule, the growth in the experiment on SF-539 CNS is 3.55% (active); in the experiment with UACC-257 melanoma it was -8.36% (active); with M14 melanoma, -26.4% (active); in the experiment on HCT-15 colon, 33.1%; in the experiment with HT29 colon, 28.6%; with SNB-75 CNS, 63.1%. For the same molecule, the growth with SNB-19 CNS was 29.4%; in the experiment with PC-3 prostate, 38.9%; with SK-MEL-5 melanoma it was -20.3% (active); with UACC-62 melanoma it was 5.57% (active); in the experiment on LOX IMVI melanoma, 19.1%; in the experiment on SK-MEL-28 melanoma it was 20.6%. In the experiment with SK-MEL-2 melanoma, the growth is 49.7%.
Regarding `O=C(Oc1ccc2ccc(=O)oc2c1)c1ccc(Cl)cc1`, the growth in the experiment with K-562 leukemia is 115%; with MALME-3M melanoma it was 102%; in the experiment on MDA-MB-231 breast it was 103%; in the experiment on RXF 393 renal it was 116%; with SF-268 CNS, 106%; in the experiment on SF-295 CNS, 101%. Moreover, the growth in the experiment on SF-539 CNS was 101%; in the experiment with UACC-257 melanoma, 106%; in the experiment with M14 melanoma, 107%; with HCT-15 colon, 97.9%; in the experiment with HT29 colon, 115%; in the experiment with SNB-75 CNS, 112%. Also, the growth in the experiment with SNB-19 CNS was 93.2%; with PC-3 prostate, 103%; with UACC-62 melanoma, 97.3%; in the experiment with SK-MEL-28 melanoma, 109%; in the experiment on SK-MEL-2 melanoma it was 113%.
Take `CN(C)c1ccc(/C=c2\sc3nc4ccccc4n3c2=O)cc1`: the growth is 96.8% with K-562 leukemia; 101% in the experiment on MALME-3M melanoma; 91.2% with MDA-MB-231 breast; 117% in the experiment on RXF 393 renal; 109% in the experiment with SF-268 CNS; 109% in the experiment on SF-295 CNS. In addition, the growth in the experiment on SF-539 CNS was 96.5%; in the experiment with UACC-257 melanoma it was 117%; in the experiment on M14 melanoma, 102%; in the experiment with HCT-15 colon, 107%; in the experiment with HT29 colon, 107%; in the experiment with SNB-19 CNS, 99.3%. The growth in the experiment on U251 CNS is 102%; in the experiment with PC-3 prostate, 106%; with SK-MEL-5 melanoma it was 101%; in the experiment on UACC-62 melanoma, 96.5%; with LOX IMVI melanoma it was 118%; in the experiment with SK-MEL-28 melanoma, 103%. Further, in the experiment on SK-MEL-2 melanoma, the growth was 118%.
Take `N#Cc1nc(-c2ccccc2)oc1S(=O)(=O)N1CCN(CCc2ccccn2)CC1`: the growth with K-562 leukemia is 6.82% (active); in the experiment with MALME-3M melanoma, -66.9% (active); in the experiment with MDA-MB-231 breast it was 38.9%; in the experiment with RXF 393 renal, -54.7% (active); in the experiment on SF-268 CNS, 109%; in the experiment with SF-295 CNS it was 99.2%. Further, the growth in the experiment on SF-539 CNS was 68.7%; with UACC-257 melanoma, 77%; in the experiment with M14 melanoma, 15.2%; in the experiment with HCT-15 colon it was -27.2% (active); in the experiment on HT29 colon, -5.82% (active); in the experiment on SNB-75 CNS, 87.2%. The growth with SNB-19 CNS is 97.7%; with PC-3 prostate, 86%; in the experiment with SK-MEL-5 melanoma, 97.6%; with UACC-62 melanoma, 83.6%; in the experiment with LOX IMVI melanoma it was -79.2% (active); with SK-MEL-28 melanoma, 43.6%. For the same molecule, in the experiment on SK-MEL-2 melanoma, the growth was 108%.
For the molecule `C#Cc1nc(C2=C(C)C(OC(=O)CCC(=O)O)CC2)cs1` (stereo not given), the growth with K-562 leukemia was 104%; in the experiment with MALME-3M melanoma it was 107%; in the experiment with MDA-MB-231 breast, 104%; with RXF 393 renal it was 113%; in the experiment on SF-268 CNS it was 99.9%; in the experiment on SF-295 CNS it was 108%. Further, the growth was 100% with SF-539 CNS; 102% in the experiment with UACC-257 melanoma; 103% with M14 melanoma; 99.8% in the experiment with HCT-15 colon; 125% in the experiment with HT29 colon; 98.3% in the experiment on SNB-75 CNS. Moreover, the growth in the experiment on SNB-19 CNS was 104%; with PC-3 prostate, 102%; in the experiment with SK-MEL-5 melanoma, 101%; in the experiment with UACC-62 melanoma, 95.3%; in the experiment with SK-MEL-2 melanoma, 114%.
Regarding `COc1cc(/C=C/C(=O)c2ccc(Cl)cc2)ccc1Oc1nc(NCCO)nc(N2CCOCC2)n1`, the growth with K-562 leukemia is 35.9%; with MALME-3M melanoma, 93.5%; in the experiment with MDA-MB-231 breast, 104%; with RXF 393 renal, 97.8%; in the experiment on SF-268 CNS, 97.6%; in the experiment with SF-295 CNS, 101%. Also, the growth in the experiment with SF-539 CNS was 95.9%; in the experiment on UACC-257 melanoma it was 114%; with M14 melanoma, 98.7%; with HCT-15 colon, 98.2%; in the experiment with HT29 colon, 111%; in the experiment on SNB-75 CNS, 97.8%. Also, the growth in the experiment on SNB-19 CNS was 99.3%; in the experiment on PC-3 prostate, 95.3%; with SK-MEL-5 melanoma, 99.7%; in the experiment with UACC-62 melanoma, 93.9%; with SK-MEL-2 melanoma, 99.7%.
